From PubChem BioAssay
JMJD2A Tudor inh: blocks the human JMJD2A Tudor domain. Potency, µM (doses to about 114 µM), usual class: inhibitors. AID 504339. AlphaScreen JMJD2A-Tudor / H3K4me3 peptide binding. 390,000 tested, 4.4% active; also: nearly all actives have a fitted effect of over 50% in size
GLS inh: inhibitors of human glutaminase (GLS) | O94925 | GLS enzymatic activity, qHTS titration | Potency, µM (titrated, usually from 45.5 µM), hits mostly inhibitors | 410,000 tested, 0.21% active | AID 624170
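hKGA in 45 mM KH2PO4 (pH 8.2), 0.02% Tween-20 with compound, then 1mM L-Glutamine (stock as added) plus glutamate oxidase/HRP/Amplex red coupling mix. Fluorescence read initially and after 30 min at RT; signal change reflects glutamate formation.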
G9a block: inhibitors of human histone lysine methyltransferase G9a. Q96KQ7. G9a H3K9 monomethylation, AlphaScreen, 2 h. Potency, µM (series often up to 102 µM), usual class: inhibitors. 350,000 tested, 8.8% active. AID 504332; also: nearly all actives have a fitted effect of over 75% in size
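Quantitative HTS format: methyltransferase activity on a biotin-tagged H3K9 peptide is measured by AlphaScreen, using a rabbit anti-monomethyl-H3K9 antibody with streptavidin donor and anti-IgG acceptor beads. Final levels are 20 nM enzyme, 500 nM peptide, 20 uM SAM; 2 h RT.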
L3MBTL1 inh: blocks human L3MBTL1. Potency, µM (titrated, usually from 57.1 µM), usual class: inhibitors. Q9Y468. AlphaScreen L3MBTL1–H3K9me1 peptide binding. 230,000 tested, 0.66% active; also: nearly all actives have a fitted effect of over 60% in size
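L3MBTL1 50 nM + b-AHA-H3(1-15)K9me1 75 nM, 30 min RT; compound added, 30 min RT; streptavidin donor/Ni-chelate acceptor beads 10 ug/mL each final, 30 min RT dark; AlphaScreen read.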
BAZ2B block: blocks human BAZ2B; Q9UIF8; 360,000 tested, 4.4% active; Potency, µM (highest dose often 114 µM), hits mostly inhibitors; AlphaScreen BAZ2B-H3K14Ac peptide displacement; also: nearly all actives have a fitted effect of over 60% in size
Target sequence (Q9UIF8 whole entry, looked up): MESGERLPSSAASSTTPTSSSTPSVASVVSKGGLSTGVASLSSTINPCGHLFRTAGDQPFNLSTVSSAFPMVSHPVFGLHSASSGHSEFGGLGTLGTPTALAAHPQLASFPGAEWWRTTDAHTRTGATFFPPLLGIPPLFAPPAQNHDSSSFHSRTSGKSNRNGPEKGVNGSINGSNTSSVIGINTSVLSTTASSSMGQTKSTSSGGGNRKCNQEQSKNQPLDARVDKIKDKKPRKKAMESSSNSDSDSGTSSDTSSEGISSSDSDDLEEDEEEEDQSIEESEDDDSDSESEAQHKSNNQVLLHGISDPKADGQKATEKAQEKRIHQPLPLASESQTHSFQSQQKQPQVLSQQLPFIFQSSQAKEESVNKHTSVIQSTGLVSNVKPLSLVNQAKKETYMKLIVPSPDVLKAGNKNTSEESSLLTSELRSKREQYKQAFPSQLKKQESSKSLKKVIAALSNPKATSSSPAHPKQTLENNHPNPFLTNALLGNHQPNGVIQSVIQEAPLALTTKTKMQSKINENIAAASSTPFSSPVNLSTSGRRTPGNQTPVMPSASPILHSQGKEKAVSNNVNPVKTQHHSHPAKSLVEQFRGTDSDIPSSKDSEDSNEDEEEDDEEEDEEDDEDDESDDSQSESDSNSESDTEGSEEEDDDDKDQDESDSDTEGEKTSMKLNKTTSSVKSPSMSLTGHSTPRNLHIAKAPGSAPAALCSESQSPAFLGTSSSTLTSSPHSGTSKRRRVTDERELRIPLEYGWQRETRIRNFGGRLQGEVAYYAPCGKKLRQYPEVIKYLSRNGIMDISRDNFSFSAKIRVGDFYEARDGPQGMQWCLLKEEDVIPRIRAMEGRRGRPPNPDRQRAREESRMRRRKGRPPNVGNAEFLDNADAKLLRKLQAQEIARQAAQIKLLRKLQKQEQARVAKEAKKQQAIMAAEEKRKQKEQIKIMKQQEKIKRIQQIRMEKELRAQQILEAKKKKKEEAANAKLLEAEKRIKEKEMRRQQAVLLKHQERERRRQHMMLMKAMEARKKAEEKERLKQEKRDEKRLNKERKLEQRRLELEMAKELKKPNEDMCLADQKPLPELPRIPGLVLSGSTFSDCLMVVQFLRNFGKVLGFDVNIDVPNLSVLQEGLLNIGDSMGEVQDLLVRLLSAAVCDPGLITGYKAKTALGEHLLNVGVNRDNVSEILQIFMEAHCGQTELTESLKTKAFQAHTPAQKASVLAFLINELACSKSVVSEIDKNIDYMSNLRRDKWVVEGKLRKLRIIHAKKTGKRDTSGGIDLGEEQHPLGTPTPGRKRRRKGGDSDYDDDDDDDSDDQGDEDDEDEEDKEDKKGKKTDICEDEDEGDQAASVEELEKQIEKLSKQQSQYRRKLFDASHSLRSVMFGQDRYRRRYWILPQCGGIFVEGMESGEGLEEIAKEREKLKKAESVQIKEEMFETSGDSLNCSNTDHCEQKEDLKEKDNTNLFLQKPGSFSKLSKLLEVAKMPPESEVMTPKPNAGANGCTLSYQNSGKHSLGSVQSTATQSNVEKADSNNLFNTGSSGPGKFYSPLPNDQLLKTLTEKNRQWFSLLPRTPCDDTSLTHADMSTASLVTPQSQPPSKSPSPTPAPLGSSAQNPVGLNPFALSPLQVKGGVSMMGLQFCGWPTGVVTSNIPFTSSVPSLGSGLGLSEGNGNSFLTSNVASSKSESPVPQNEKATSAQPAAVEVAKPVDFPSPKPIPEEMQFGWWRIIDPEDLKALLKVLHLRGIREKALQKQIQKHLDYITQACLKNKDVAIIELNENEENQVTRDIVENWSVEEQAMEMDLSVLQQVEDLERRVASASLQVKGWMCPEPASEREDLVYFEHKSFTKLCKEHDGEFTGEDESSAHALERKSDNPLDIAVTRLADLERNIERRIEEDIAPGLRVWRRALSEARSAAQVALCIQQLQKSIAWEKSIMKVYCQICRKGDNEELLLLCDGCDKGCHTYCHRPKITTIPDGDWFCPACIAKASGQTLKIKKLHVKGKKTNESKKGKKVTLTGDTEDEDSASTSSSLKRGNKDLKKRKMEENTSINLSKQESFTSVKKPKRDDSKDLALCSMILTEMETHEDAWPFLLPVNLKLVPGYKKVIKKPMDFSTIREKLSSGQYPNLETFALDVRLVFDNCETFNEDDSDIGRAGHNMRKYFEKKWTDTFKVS
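AlphaScreen luminescence quantifies BAZ2B engagement of H3K14Ac peptide; the protein and biotinylated peptide are both at 50 nM final, buffer PBS pH 7.4 with 0.01% Tween-20, all steps at room temperature.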
HP1b binding inh: HP1-beta chromodomain-methylated histone interaction inhibition. 390,000 tested, 0.56% active. P83916. AlphaScreen HP1-beta / biotin-H3K9me3 peptide binding. Potency, µM (top dose mostly 114 µM), hits mostly inhibitors; also: nearly all actives have a fitted effect of over 70% in size
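HP1-beta protein (50 nM final) preincubated 30 min at room temperature with biotinylated H3(1-18)K9me3 peptide (50 nM) in PBS pH 7.4, 0.01% Tween-20, then compound added for 30 min. AlphaScreen streptavidin donor/nickel chelate acceptor beads (10 ug/mL final), 30 min dark, luminescence read.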
Numbers stand for hits; . = inactive; ? = inconclusive; / = not tested or not shown; ! = not confirmed by another sample; [ ] = dose if it differs, or a comment. Rows were chosen to be rich in hits. Some 10% of all compounds tested hit in one or more screens of this group. Calls follow the shape of the dose curve; as a rule, active = well fitted curve in the direction sought with a large enough effect; inconclusive = small, poorly fitted or top-dose-only effect, or another doubt; inactive = no such curve, though single readings can be large; an effect the other way counts as inactive or inconclusive.

SMILES | JMJD2A Tudor inh | GLS inh | G9a block | L3MBTL1 inh | BAZ2B block | HP1b binding inh
CCc1nn(CC(=O)Nc2cccc(C(C)=O)c2)c(=O)c2cc3sccc3n12 | . | . | ? | / | . | .
Cc1cc(Sc2nc(N)ncc2[N+](=O)[O-])ncn1 | . | . | 32µM | . | ? | .
Cc1ccc(C)c(NC(=O)CSc2cn(CC(=O)N3CCCC3)c3ccccc23)c1 | . | . | . | / | . | .
CCn1c(SCc2nc3ccccc3s2)nnc1-c1cccs1 | . | . | .[12.7 µM] | . | . | .
O=C(NCCc1ccc(Cl)cc1)c1cnc2sc(N3CCOCC3)nn2c1=O | . | . | . | / | . | .
CCOC(=O)c1ccccc1NC(=O)c1ccc2nccnc2c1 | 50µM | . | . | ? | / | .
Cc1ccc(OCCn2c(-c3ccc(Cl)cc3)nc3ccccc3c2=O)c(C)c1 | . | . | ? | / | . | .
COc1ccc(C)cc1NC(=O)c1cc(S(=O)(=O)N2CCCCC2)c[nH]1 | . | . | . | / | . | .
COc1ccc(NS(=O)(=O)c2ccc3c(c2)CC(C)N3C(C)=O)c(OC)c1 (stereo not given) | . | . | . | / | . | .
COCCCN1C(=O)C(=O)/C(=C(/O)c2ccc(S(=O)(=O)N3CCCCC3)cc2)C1c1ccc(OC)cc1 (stereo not given) | . | . | / | / | . | .
COc1cccc(-c2cn(-c3cccc(C(F)(F)F)c3)c(=S)[nH]2)c1 | . | . | .[0.501 µM] | / | . | .
COc1ccc(-c2csc3ncnc(N4CCN(C(=O)c5ccco5)CC4)c23)cc1 | . | . | 50.1µM | . | . | .
CC(C)n1c(O)c(N=NC(=O)C2COc3ccccc3O2)c2ccccc21 (stereo not given) | ? | . | 35µM | . | ? | .
C/C(=N\Nc1ccc(C(=O)O)cc1)c1ccc(Br)cc1 | 71µM | . | / | ? | 50µM | ?
Cc1ccc(S(=O)(=O)c2nc(-c3ccco3)oc2N2CCC(C)CC2)cc1 | ? | . | / | / | 10µM | .
COC(=O)Cc1cc(=O)[nH]c(Nc2nc3ccccc3o2)n1 | . | . | .[12.7 µM] | . | . | .
NC(=O)c1cc([N+](=O)[O-])ccc1Nc1ccccc1 | . | . | .[2.33 µM] | . | . | .
CC(=O)N1CCc2cc(Br)cc(S(=O)(=O)N3CCC(C(=O)Nc4ccc(C(C)C)cc4)CC3)c21 | . | . | . | / | . | .
CC(=O)c1ccc(NC(=O)CCc2c(C)nn(-c3ccc4nncn4n3)c2C)cc1 | . | . | . | / | . | .
Cc1ccc(F)cc1NC(=O)COC(=O)c1ccc(S(C)(=O)=O)c([N+](=O)[O-])c1 | . | / | / | / | / | .
CCCn1nc(NC(=O)c2ccco2)c2cc3cc(C)ccc3nc21 | . | . | 22µM | . | . | .
COc1ccc(NC(=O)c2oc3ccc(S(=O)(=O)N4CCCCC4)cc3c2C)cc1Cl | . | . | . | / | . | .
COc1ccccc1Nc1nnc(SCc2cc(=O)n3cc(C)ccc3n2)s1 | . | . | 12.6µM | . | . | .
O=C(NC(=S)N1CCN(c2ccccc2)CC1)c1ccccc1 | / | / | . | / | . | /
O=C(CCC1CCCNC1)c1ccccc1 (stereo not given) | / | / | 50.1µM | . | . | /
SMILES | JMJD2A Tudor inh | GLS inh | G9a block | L3MBTL1 inh | BAZ2B block | HP1b binding inh
CCc1ccc(NC(=O)Cn2c(-c3cncs3)nc3ccccc32)cc1 | ? | . | . | / | ? | .
S=C(NCCCCN(Cc1ccc(Cl)cc1)c1ccc(Br)cn1)NCCCc1cnc[nH]1 | 45µM | . | / | / | / | 25µM
CSc1nc2ccccc2n1CC(=O)Nc1ccccc1 | . | . | . | . | . | .
COc1cccc(CNC(=O)c2ccc(-c3nc(CS(=O)(=O)c4ccccc4)c(C)o3)cc2)c1 | . | . | . | / | . | .
COCCn1nnnc1C(C(C)C)N1CCOCC1 (stereo not given) | . | . | 79µM | . | . | .
O=S(=O)(Nc1cccc2ccccc12)c1cccc2ccccc12 | . | / | / | / | / | .
COc1ccc(N2CCN(C(=O)COC(=O)CSc3ccccc3)CC2)cc1 | ? | . | 15.8µM | . | ? | .
CC(=O)C1=C(O)C(=O)N(c2ccc(C(=O)O)cc2)C1c1ccccc1 (stereo not given) | 32µM | . | 45µM | / | ? | .
Cc1cc(S(=O)(=O)N2CCN(c3ccccc3F)CC2)ccc1-n1cnnn1 | . | . | 50.1µM | / | ? | .
Cc1ccc(/C=C2\SC(=S)N(CCCC(=O)N3CCOCC3)C2=O)cc1 | 20µM | . | / | / | 11µM | ?
O=C1C=CC(=O)N1 | . | . | 2µM | . | . | ?
CCN(CC)C(=O)CSc1nc(-c2cccs2)cc(-c2cccs2)c1C#N | . | ? | 4µM | . | . | .
O=C(O)/C=C/c1ccc([N+](=O)[O-])o1 | 35µM | 11µM | 22µM | ? | 56µM | 50µM
CCN1/C(=C/C=C/c2oc3ccc(-c4ccccc4)cc3[n+]2CC)Oc2ccc(-c3ccccc3)cc21 | ? | . | / | . | 28µM | .
COc1ccccc1-n1cc(-c2ccccc2)[nH]c1=S | ? | . | 10µM | / | ? | .
CCn1ccnc1CN(C)Cc1cn(-c2cc(C)ccc2C)nc1-c1ccccc1 | ? | . | 50µM | . | ? | .
COc1ccc(NC(=O)NC(C(F)(F)F)C(F)(F)F)cc1 | . | . | .[12.7 µM] | / | . | .
Cc1ccc(S(=O)(=O)Nc2csc(C)c2C(=O)O)cc1 | . | . | 40µM | 7.9µM | 45µM | .
CC1=C(C(=O)OCc2ccccc2)C(c2ccc(C(C)(C)C)cc2)NC(=O)N1CCCCCC(=O)O (stereo not given) | . | . | 44.7µM | . | 50.1µM | .
Nc1ccccc1SCc1cn2cccnc2n1 | . | . | 35µM | . | . | .
CCN(CC)Cc1cc2[nH]c3c4ccc(Cl)cc4ncc3c2cc1OC | . | . | 45µM | / | . | .
COc1ccc(OC)c(NC(=O)CN(C)S(=O)(=O)c2ccc(C(=O)N3CCOCC3)s2)c1 | . | . | . | / | . | .
O=C(O)c1cccc(N2C(=O)C3C4C=CC(C4=C(c4ccccc4)c4ccccc4)C3C2=O)c1 (stereo not given) | .[11.4 µM] | . | 28µM | ? | 56µM | .
COc1ccc(CN=CC2=C(O)CNC2=O)cc1 | . | . | .[12.7 µM] | / | . | .
CN(C)CCCN(C(=O)c1ccc(S(=O)(=O)N2CCCCCC2)cc1)c1nc2c(F)cc(F)cc2s1 | ? | . | 45µM | . | ? | .
SMILES | JMJD2A Tudor inh | GLS inh | G9a block | L3MBTL1 inh | BAZ2B block | HP1b binding inh
CN(C)/C=C1\SC(=S)N(c2ccc(F)cc2)C1=O | . | . | 63µM | / | . | .
CN1CCC2(CC1)N=C(c1ccc(F)cc1)C(=S)N2C(=O)c1ccc(C(C)(C)C)cc1 | 32µM | . | 10µM | . | 35µM | 32µM
O=S1(=O)N=C(SCCO)c2ccccc21 | ? | . | 79.4µM | . | ? | .
CCC1CCCCN1CC(C)(C)NS(=O)(=O)c1ccccc1 (stereo not given) | 4.5µM | . | 7.1µM | . | ? | ?
CCCn1c2ccccc2c2cnn(CC(=O)N(CCCOC)Cc3ccco3)c(=O)c21 | . | . | . | / | . | .
CN1CCN(NS(=O)(=O)c2ccc(Cl)cc2)CC1 | . | . | 1.1µM | / | . | .
COc1cccc(-n2c(=O)c3ccccc3n3c(=S)[nH]nc23)c1 | 11µM | ? | 1.6µM | / | . | .
Cc1ccc(-n2c(CCc3ccccc3)n[nH]c2=S)cc1C | ? | ? | 2µM | . | . | .
COc1ccc(-n2c(=O)c3c(c4cc(OC)ccc4n3C)n(CC(=O)N3CCCC3)c2=O)cc1 | . | . | . | / | ? | .
CC(C)(C)OC(=O)n1c2ccsc2c2cnn(Cc3ccccc3F)c(=O)c21 | . | / | / | / | / | /
